Assay outcomes: PubChem BioAssay, several laboratories
A selection: hits, their analogues and other compounds. The true share with any hit is near 12%.
WT yeast gro inh: growth inhibition of WT yeast, mitochondrial fusion screen. inhibition, % at 10 µM. AID 1362. actives 2.1% (n = 190,000). mitochondrial fusion phenotypic screen, WT strain; in the data active = inhibition above about 58%; tested in S. cerevisiae
Ins promoter up: MIN6 insulin promoter up-regulation; MIN6 insulin promoter-GFP reporter, high-content imaging; active compounds read high; z-score at 5 µM; actives 0.3% (n = 190,000);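 active = z-score above 3 at 5 µM with at least 500 cells counted in the well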
Cl transport mod: modulates chloride dependent transport by human KCC2. KCC2 cells, thallium flux FluoZin-2 fluorescence. B-score of Tl+ flux slope (higher = more flux/activation; lower = inhibition) at 10 µM. AID 1456. Q9H2X9. actives 2.2% (n = 190,000);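 active = thallium flux slope and its plate-corrected score both differing from the plate sample mean at a set confidence after two filtering rounds, in either direction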;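 note: slope of fluorescence scaled to starting intensity during 10 to 20 s after thallium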
Lmaj promast: Leishmania major promastigote growth inhibition. inhibition, % at 10 µM. Leishmania major promastigotes, resazurin fluorescence viability. actives 9% (n = 200,000); in the data active = inhibition above about 50%;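 note: promastigotes grown with compound for 44 hours at 28 °C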
ROMK mod: modulates human ROMK potassium channel activity. B-score at 10 µM. actives 2% (n = 130,000). Tet-inducible ROMK, thallium flux fluorescence; actives lie on both sides. P48048;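 active = signal ratio slope over the read window, or its plate-corrected B-score, at least 3 SD from the plate mean, either direction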;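 note: B-score of the F/F0 ratio slope over 7 to 12 s after thallium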
Target sequence (P48048 whole entry, looked up): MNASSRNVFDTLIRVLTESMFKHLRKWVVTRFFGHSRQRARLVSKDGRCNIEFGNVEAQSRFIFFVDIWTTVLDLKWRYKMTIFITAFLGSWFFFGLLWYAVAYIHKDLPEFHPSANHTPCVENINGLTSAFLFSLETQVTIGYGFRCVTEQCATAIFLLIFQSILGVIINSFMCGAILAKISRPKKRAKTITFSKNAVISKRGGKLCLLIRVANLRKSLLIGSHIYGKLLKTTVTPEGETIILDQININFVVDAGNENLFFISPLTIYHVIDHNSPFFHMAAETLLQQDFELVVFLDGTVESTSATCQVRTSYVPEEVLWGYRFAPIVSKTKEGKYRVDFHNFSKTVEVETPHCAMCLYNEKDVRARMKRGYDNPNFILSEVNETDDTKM
INS promoter inh: TRM-6 insulin promoter activity inhibition. TRM-6 cells (human fetal islet line), insulin promoter-eGFP reporter, imaging; reporter expression induced with tamoxifen. inhibition, % at 2 µM. actives 0.9% (n = 130,000). AID 1273;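 active = inhibition above the mean plus 3 SD, with well images judged a real hit on visual review, cut at about 60% in these data, passing the limit was not always enough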
Hits are given with their value; i = inactive; nt = no result shown.

SMILES	WT yeast gro inh	Ins promoter up	Cl transport mod	Lmaj promast	ROMK mod	INS promoter inh
Cc1cc2c(=O)n(Cc3ccco3)c(SCC(=O)c3ccc(Cl)s3)nc2s1	i	i	i	i	nt	i
CN(C)CCCN(C(=O)c1ccc(N2C(=O)CCC2=O)cc1)c1nc2c(F)cccc2s1	i	i	i	i	i	i
Cc1ccc(S(=O)(=O)Cn2nnnc2CN(Cc2ccco2)Cc2cccs2)cc1	i	nt	i	i	i	i
CCCC(=O)C1=C(SCC)CC(C)(C)C(C(=O)OC)C1=O (centres undefined)	i	i	i	i	i	i
Cc1onc(-c2ccccc2Cl)c1C(=O)Nc1cccc(-c2cn3cccnc3n2)c1	nt	i	i	i	nt	i
CCCN1CCN(S(=O)(=O)c2ccc(OC)c(Br)c2)CC1	i	i	i	96	i	i
COc1cc(OC)cc(C(=O)Nc2nnc(NC(=S)Nc3ccccc3)s2)c1	i	i	i	55	i	i
O=C(CCCn1c(=S)[nH]c2cc3c(cc2c1=O)OCO3)N1CCN(c2ccccc2)CC1	i	i	i	i	nt	i
Cc1ccc2[nH]c(=O)c(CN(Cc3cccs3)Cc3nnnn3CC3CCCO3)cc2c1 (centres undefined)	i	i	i	i	i	nt
CC(c1ccco1)N(C(=O)c1ccccc1NS(=O)(=O)c1cc([N+](=O)[O-])ccc1Cl)c1ccccn1 (centres undefined)	i	i	5.4	51	nt	i
Cc1ccc(NC(=O)c2nn(C34CC5CC(CC(C5)C3)C4)cc2[N+](=O)[O-])cc1	i	i	nt	59	i	nt
COc1cccc(C(c2nnnn2CCc2ccccc2)N2CCN(c3ccccc3)CC2)c1OC (centres undefined)	i	nt	i	55	nt	i
COc1ccccc1N1CCN(c2ncnc3c2oc2ccccc23)CC1	61	i	nt	i	i	nt
COc1ccc2cc(/C=N/NC(=O)c3ccc(CN(c4cccc(Cl)c4Cl)S(C)(=O)=O)cc3)c(Cl)nc2c1	i	i	i	80	i	i
CN(C)c1nc2ccc(OCCN3CCCCC3)cc2s1	i	i	i	59.6	nt	nt
COCCCNC(=S)Nc1cccc(S(=O)(=O)NC2=NCCC2)c1	i	i	i	i	i	nt
CCC12CN3CC(CC)(CN(C1)C3c1c(O)ccc3ccccc13)C2=O (centres undefined)	i	nt	i	i	i	i
CCOC(=O)c1c(NC(=O)CN2C(=O)NC(C)(c3ccc(Cl)cc3)C2=O)sc(C(=O)NC)c1C (centres undefined)	i	nt	i	i	i	nt
COc1cccc(C2C(C(=O)Nc3cccnc3)=C(C)Nc3nnnn32)c1OC (centres undefined)	i	i	nt	i	i	nt
COC(=O)C1CCN(C(=O)/C=C/c2ccccc2)CC1	i	i	i	i	i	i
COc1cccc(/C=N/NC(=O)C(C)n2nc(C)c([N+](=O)[O-])c2C)c1O (centres undefined)	i	i	i	94	nt	nt
O=C(COc1ccc2c(c1)CCC2)N1CCc2ccccc21	i	i	i	52	nt	nt
CCCOc1ccc(C(O)C(CN2CCOCC2)c2ccccc2)cc1 (centres undefined)	i	i	i	89	nt	i
O=C(COc1ccccc1/C=C1\SC(=O)NC1=O)Nc1ccccc1	i	i	-4.5	i	-3.2	82
COc1ccc(C2OC(=O)C(C)(C)C(=O)C2(C)C)cc1OC (centres undefined)	nt	i	i	nt	nt	nt
SMILES	WT yeast gro inh	Ins promoter up	Cl transport mod	Lmaj promast	ROMK mod	INS promoter inh
Cc1cccc(NC(=S)N/C(=N/S(=O)(=O)c2ccccc2)c2ccccc2)c1	i	i	3.5	i	i	i
N#C/C(=C\c1ccc(-c2ccc(S(=O)(=O)N3CCOCC3)cc2)o1)C(=O)NC1CC1	i	i	i	i	i	62
Oc1c(CN2CCOCC2)cc(COCc2ccccc2)c2cccnc12	i	i	i	100	nt	nt
CCOC(=O)c1cn(Cc2ccccc2)nn1	i	i	i	i	nt	i
Cc1nc(C(=O)NC(C)C)nn1-c1cc(Cl)cc(Cl)c1	i	i	i	i	i	nt
O=S(=O)(c1ccc(NC(=S)NCc2ccco2)cc1)N1CCCC1	i	i	i	52	i	i
COc1ccccc1/C=C/C=N/n1c(-c2ccncc2)n[nH]c1=S	i	i	i	i	i	i
CCN(CC)CCOc1c(Br)ccc2c1sc1nc3n(c(=O)c12)CCC3	i	i	nt	80	i	i
N#Cc1c(NCCN)nc(-c2ccco2)c2c1CCCC2	i	nt	i	100	i	i
O=C(COc1ncnc2sccc12)N1CCN(C(=O)c2ccco2)CC1	i	i	i	i	i	i
CCCc1nnc2c(N(C)S(=O)(=O)c3ccc(C)cc3)nc3ccccc3n12	i	i	i	i	i	nt
O=C(NCCN1CCN(C(=O)c2cccs2)CC1)c1cccs1	i	nt	i	i	nt	i
CN1CCN(c2nc(-c3ccc(Br)cc3)nnc2-c2ccccc2)CC1	i	nt	i	i	nt	i
